# KCNH2 3.1 block: blocks the human KCNH2 3.1 channel isoform; U2OS KCNH2 3.1, thallium flux FluxOr; active compounds read low; activity change, % (tested at about 1.8 µM); actives 0.95% (n = 340,000); AID 720553;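 active means maximum activity change below -70%; inconclusive means maximum activity change from -70% to -50%; inactive means maximum activity change above -50%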;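 further: thallium influx rate constant from kinetic fluorescence after stimulation buffer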
#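 Normalized rate constant (relative to positive and negative DMSO controls) derived from a 2 min kinetic fluorescence read after stimulation; U2OS cells expressing the 3.1 isoform via virus at 1.77 x 10^8 /mL.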
# Pin1 inhibitor: blocks the human prolyl isomerase Pin1; actives 0.009% (n = 390,000); AID 504891; Potency, µM (highest dose often 115 µM), for inactives: top-dose activity, negative = inhibition, most hits filed as inhibitors; Q13526; Pin1 FP peptide displacement, HiFluor488, 10 min; active means well fitted inhibition curve with a large enough effect in the polarisation, with a control signal flat, not every such curve was filed as active; inconclusive means small, poorly fitted or top-dose-only effect, or effect the other way, or a change in a side signal; inactive means no such curve, though single readings can be large or run the other way; the % refers to the polarisation; further: potency means the concentration at half of the fitted maximal effect
# Target sequence (Q13526 whole entry, looked up): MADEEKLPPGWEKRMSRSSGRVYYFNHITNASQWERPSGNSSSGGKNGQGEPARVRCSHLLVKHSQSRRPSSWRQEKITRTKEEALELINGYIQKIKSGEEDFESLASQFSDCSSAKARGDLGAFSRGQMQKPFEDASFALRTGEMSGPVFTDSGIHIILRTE
# Tb PGK inh: blocks T. brucei phosphoglycerate kinase; P07378; PGK/GAPDH coupled, Kinase-Glo luminescence, 60 min; Potency, µM (doses to about 57.5 µM), for the others: top-dose activity change, negative = inhibition, most hits filed as inhibitors; actives 0.043% (n = 380,000); further: potency means the concentration at half of the fitted maximal effect; nearly all actives have a fitted effect of over 60% in size
#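 Luminescent ATP detection (Kinase-Glo Plus) follows a 60-minute room-temperature incubation, with wells lacking PGK as controls. Buffer: 100 mM TEA (pH 7.6), 5 mM MgCl2, 0.01% Tween-20. Coupling enzyme GAPDH (100 nM final) supplies unstable 1,3-BPG in-well.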
# RGS4 inhibitor: human RGS4 inhibition. P49798. Transcreener GDP fluorescence polarization, RGS4-accelerated GTP hydrolysis. Potency, µM (highest dose often 114 µM), for the others: at the highest dose activity change, negative = inhibition, most hits filed as inhibitors. actives 0.039% (n = 390,000); further: potency means the concentration at half of the fitted maximal effect; nearly all actives have a fitted effect of over 75% in size
# Target sequence (P49798 whole entry, looked up): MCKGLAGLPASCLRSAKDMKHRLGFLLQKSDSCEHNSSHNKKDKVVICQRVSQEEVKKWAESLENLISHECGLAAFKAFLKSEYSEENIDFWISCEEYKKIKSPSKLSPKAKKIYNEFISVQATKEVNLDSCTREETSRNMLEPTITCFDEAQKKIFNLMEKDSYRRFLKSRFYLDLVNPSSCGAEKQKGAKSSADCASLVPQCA
#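 MLSMR compounds (23 nl, pin-transferred) preincubated 10 min at room temperature with a 500nM (2x) first reagent, then RGS4 at 900nM (2x) plus Transcreener GDP mix added; fluorescence polarization (620/688 nm) read before and after 90 min at 30 °C.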
# GCN5L2 inh: inhibitors of human GCN5L2 histone acetyltransferase. Q92830. actives 0.21% (n = 390,000). GCN5L2 HAT assay, ThioGlo1 CoA-SH fluorescence. Potency, µM (top dose mostly 58.9 µM), without a hit: top-dose activity change, negative = inhibition, hits mostly inhibitors; further: potency means the concentration at half of the fitted maximal effect
#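 GCN5L2 (20nM final) in 50mM HEPES, 0.1mM EDTA pH 7.5, 0.01% Tween-20 was preincubated 15 min at room temperature with compound, then given ThioGlo1 (50uM), H3(1-25) peptide (75uM) and acetyl-CoA (70uM); CoA-thiol fluorescence (Ex340/Em540) was read at 0 and 20 min.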
# KCNH2 WT inh: KCNH2 (human, wildtype) channel inhibition; U2OS, BacMam KCNH2, thallium flux FluxOr; active compounds read low; activity change, % at 1.84 µM; actives 0.37% (n = 340,000); AID 720551;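 active means maximum activity change below -70%; inconclusive means maximum activity change between -70% and -50%; inactive means maximum activity change above -50%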
#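 U2OS cells were transduced with wild-type KCNH2 virus (2.03 x 10^8 / mL) for 4 h at room temperature, then cultured overnight at 37 C. Thallium flux was read with FluxOr dye. Rate constants were normalized to DMSO controls.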
# * = called active by the depositor; i = inactive; ? = inconclusive; / = not tested or not shown; ! = repeats disagree; [ ] = another dose, or the depositor's remark. Only some compounds are listed: those with a hit (about 1.2% of all), similar ones and a draw of the others. Unless noted, the call rests on the fitted dose curve; in most records, active means well fitted curve in the direction sought with a large enough effect; inconclusive means small, poorly fitted or top-dose-only effect, or another doubt; inactive means no such curve, though single readings can be large; an effect the other way counts as inactive or inconclusive. On the % scale 0 is the no-effect control and ±100 the full control effect.
SMILES,KCNH2 3.1 block,Pin1 inhibitor,Tb PGK inh,RGS4 inhibitor,GCN5L2 inh,KCNH2 WT inh
CC(=O)N1Cc2[nH]c3ccccc3c2CC1C(=O)O (configuration not stated),-81*,8%,3%,29%,-8%,-11
CCOc1ccccc1NC(=O)CN(c1ccc(OC)c(OC)c1)S(=O)(=O)c1ccc(C)cc1,-108*,/,-4%,/,/,-10
CCOc1ccccc1NC(=O)CC(c1ccc(F)cc1)N1Cc2ccccc2C1=O (configuration not stated),/,-2%,i,6%,-8%,/
O=C1NC(=O)/C(=C/c2ccc(-c3ccc(F)cc3O)o2)S1,/,/,/,21µM*,?,/
O=C(Nc1ncnc2nc[nH]c12)c1ccccc1,/,-5%,/,-11%,/,/
O=C(NC1CC(=O)N(c2ccc(Cl)cc2)C1)c1cc2ccccc2o1 (configuration not stated),/,-8%,-2%,15%,-9%,/
CC1(c2nnc(-c3ccc(Cl)cc3)o2)CC(c2ccc(Cl)cc2)=NO1 (configuration not stated),-162*,3%,i,-10%,1%,3
CCCn1ccc2c(OCC(=O)Nc3ccc(C(F)(F)F)cc3)cccc2c1=O,/,-1%,0%,-9%,-15%,/
C[N+]1=C(/C=C/Nc2ccccc2Cl)C(C)(C)c2ccccc21,-23,?,i,?,2%,-80*
CCCCOc1ccc(/C=N/Nc2cc(N3CCOCC3)nc(C)n2)cc1,-95*,7%,-1%,7%,-6%,4
Cn1cc(C(C[N+](=O)[O-])c2ccccc2)c2ccccc21 (configuration not stated),7,-9%,-1%,-11%,-3%,8
Cc1c(-c2ccc(O)cc2)nn(-c2ccc(O)cc2)c1-c1ccc(OCCN2CCCCC2)cc1,/,/,/,166%[56.9 µM],-25%,/
COc1ccc(CCCNC(=O)C2CCC(=O)N(CC3CCCCC3)C2)cc1 (configuration not stated),-168*,-6%,4%,?,-2%,-173*
CCc1cccc2c3c([nH]c12)[C@@](CC)(CC(=O)O)OCC3,/,/,/,/,13µM*,/
O=C(COc1ccc(Cl)cc1Cl)N/N=C/c1ccc(OC2OC(CO)C(O)C(O)C2O)cc1 (configuration not stated),-157*,-5%,-6%,-7%,-4%,-151*
O=[N+]([O-])c1ccc(C(c2sc3nc(-c4ccco4)nn3c2O)N2CCC3(CC2)OCCO3)cc1 (configuration not stated),/,-11%,-5%,-19%,-5%,/
CCOC(=O)N1CCc2c(sc(NCc3cccc(F)c3)c2C(=O)Nc2ccc(OCC)cc2)C1,/,-12%,-5%,-42%,-14%,/
Cc1ccc(S(=O)(=O)CC(CN2CCOCC2)N2CCOCC2)cc1 (configuration not stated),3,-3%,i,-17%,2%,-3
CCC(=O)N1CCc2cc(S(=O)(=O)NC(Cc3ccccc3)C(=O)Nc3cccc(OC)c3)ccc21 (configuration not stated),/,-2%,-8%,-5%,-2%,/
Cc1ccc(N2CCN(C(=O)c3ccccc3NC(=O)c3ccccc3C(=O)O)CC2)cc1,-9,3%,i,-6%,-5%,-72*
O=C(CCCN1C(=O)/C(=C/c2ccccc2)SC1=S)Nc1ccccc1O,1,2%,-5%,3%,-6%,-3
Cc1[nH]c2ccc(C(=O)NCCN3CCOCC3)cc2c1C,-100*,0%,-4%,-6%,3%,-1
O=C1CC(N(CCc2ccccc2)C(=S)Nc2ccccc2)C(=O)N1c1ccc(F)cc1 (configuration not stated),-80*,?,0%,24%,-13%,-2
